Screening data deposited in PubChem by several laboratories.
HDAC3 inhib – inhibitors of human histone deacetylase 3; O15379; recombinant HDAC3, fluorogenic peptide/trypsin coupled, fluorescence; inhibition, % at 8.3 µM; hit rate 0.15% among 320,000; AID 2718; in the data active = inhibition above about 26%, passing the limit was not always enough; inconclusive = no clear call, values can overlap the other calls
ALR inh – blocks human ALR sulfhydryl oxidase activity. P55789. purified ALR, DTT oxidation, H2O2 HRP-luminol luminescence. inhibition, % (no concentration beside the values). hit rate 3.8% among 290,000;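 active = mean replicate inhibition above about 79%, with every replicate also reaching it, limit read from the data; inconclusive = only one of the two criteria met; inactive = mean below limit and not every replicate reaching it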
Target sequence (P55789 whole entry, looked up): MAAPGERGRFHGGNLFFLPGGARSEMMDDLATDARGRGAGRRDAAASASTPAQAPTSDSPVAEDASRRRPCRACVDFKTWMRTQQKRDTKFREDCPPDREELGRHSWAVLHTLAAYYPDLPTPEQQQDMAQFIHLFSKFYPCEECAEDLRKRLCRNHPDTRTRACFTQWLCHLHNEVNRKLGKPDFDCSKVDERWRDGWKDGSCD
GRK2 aptamer HTS – human GRK2 inhibition via aptamer displacement; inhibition of aptamer binding, % at 10 µM; hit rate 0.59% among 330,000; bead flow cytometry, FAM-aptamer displacement from GRK2; P25098;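 active = inhibition of aptamer binding above 40%, roughly 3 SD of noise, on plates passing a quality check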;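 also: median bead fluorescence of bound FAM aptamer so fluorescent compounds give negative values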
Efflux pump inh – inhibitors of Candida antifungal efflux pumps expressed in yeast | S. cerevisiae Candida pump triplex, Nile Red efflux | inhibition, % at 10 µM | hit rate 0.44% among 330,000 | AID 485275;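 active = plate passing quality check with inhibition over a set limit, or well fluorescence over plate mean plus 4 SD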;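 also: Nile Red retained in pooled yeast measured as flow cytometry median fluorescence; 0% = buffer negative control and 100% = Enniatin B positive control; higher means more Nile Red kept so more efflux inhibition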
Rce1 inhib – yeast Ras-converting enzyme inhibition; yeast membranes, quenched prenylated peptide cleavage fluorescence; Q03530; calls only; hit rate 0.27% among 290,000;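 active = fall in fluorescence gain of 50% or more versus controls, with final raw signal at or below 3038400; inconclusive = same 50% fall but final raw signal above 3038400; inactive = fall in fluorescence gain under 50%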;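 also: plate controls were neutral control wells for no effect and wells lacking membranes for full effect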
Rtt109 Vps75 – blocks Candida albicans Rtt109/Vps75 acetyltransferase activity. purified Rtt109/Vps75, ThioGlo CoA-SH fluorescence, 4 h. inhibition, % at 34.9 µM. hit rate 0.16% among 330,000. AID 540336;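 active = inhibition of at least 50% in every replicate; inconclusive = best replicate reaches 50% inhibition but some replicates fall short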
Target sequence (Q5AAJ8 whole entry, looked up): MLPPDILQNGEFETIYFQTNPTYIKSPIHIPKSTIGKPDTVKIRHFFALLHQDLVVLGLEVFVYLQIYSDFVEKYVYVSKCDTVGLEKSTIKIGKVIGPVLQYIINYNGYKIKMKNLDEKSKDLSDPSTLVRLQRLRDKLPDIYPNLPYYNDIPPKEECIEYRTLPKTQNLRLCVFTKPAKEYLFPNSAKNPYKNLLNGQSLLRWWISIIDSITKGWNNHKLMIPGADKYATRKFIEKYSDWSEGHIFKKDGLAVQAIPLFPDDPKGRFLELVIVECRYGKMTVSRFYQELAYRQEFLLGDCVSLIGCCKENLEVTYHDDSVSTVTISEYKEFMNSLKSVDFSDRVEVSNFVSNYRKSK
The depositor's hits bear a star; ! = not confirmed by another sample. The list is not random: actives were taken first. Their share in the collection is about 4.5%.

How did Cc1cccc(C(=O)Nc2nnc(-c3ccncc3)o2)c1 do in these assays?
HDAC3 inhib: -3; ALR inh: 97*; GRK2 aptamer HTS: 0; Efflux pump inh: 0; Rce1 inhib: inactive; Rtt109 Vps75: 0

What do the screens show for `Cc1c(N=C/C=C2/N(C)c3ccccc3C2(C)C)c(=O)n(-c2ccccc2)n1C`?
HDAC3 inhib: -2; ALR inh: 99*; GRK2 aptamer HTS: 8; Efflux pump inh: 0; Rce1 inhib: inactive; Rtt109 Vps75: 25

How did CNC(=S)N/N=C/c1ccc(C(C)C)cc1 do in these assays?
HDAC3 inhib: 5; ALR inh: 21; GRK2 aptamer HTS: 0; Efflux pump inh: 0; Rce1 inhib: inactive; Rtt109 Vps75: 9

Results for O=C(O)c1cc(S(=O)(=O)Nc2cccc(S(=O)(=O)N3CCCC3)c2)ccc1Cl ?
Rtt109 Vps75: 6

How did CCCCCn1c(N2CCCC2)nc2c1c(=O)n(C)c(=O)n2C do in these assays?
HDAC3 inhib: 4; ALR inh: 98*; GRK2 aptamer HTS: 3; Efflux pump inh: 0; Rce1 inhib: inactive; Rtt109 Vps75: -3

Results for COc1cc(/C=N/NC(=O)C2CCN(CC(O)COCc3ccccc3)CC2)ccc1O (stereo not drawn) ?
HDAC3 inhib: 6; ALR inh: 99*; GRK2 aptamer HTS: 0; Efflux pump inh: 0; Rce1 inhib: inactive

How did O=C(NC(=S)N1CCN(c2ccccc2)CC1)c1ccco1 do in these assays?
HDAC3 inhib: 4; ALR inh: 98*; GRK2 aptamer HTS: 0; Efflux pump inh: 0; Rtt109 Vps75: 0

Results for CN(C)c1ccc(NC(=O)C2C3C=CC(C3)C2C(=O)O)cc1 (stereo not drawn) ?
HDAC3 inhib: -11; ALR inh: 99*; GRK2 aptamer HTS: 4; Efflux pump inh: 0; Rce1 inhib: inactive; Rtt109 Vps75: 1

Results for Cc1ccc(-c2ccc(/C=C(\C#N)C(=O)Nc3cc(C)nn3-c3ccccc3)o2)cc1 ?
HDAC3 inhib: 1; ALR inh: -6; GRK2 aptamer HTS: 0; Efflux pump inh: 1.5*; Rce1 inhib: inactive

What do the screens show for `Nc1ccccc1C(=O)NNc1c2ccccc2nc2ccccc12`?
HDAC3 inhib: 9; ALR inh: 98*; GRK2 aptamer HTS: 3; Efflux pump inh: 0; Rce1 inhib: inactive; Rtt109 Vps75: -9

How did NS(=O)(=O)c1cnccc1NCCc1ccccc1 do in these assays?
HDAC3 inhib: 1; ALR inh: -2; GRK2 aptamer HTS: 2; Efflux pump inh: 0; Rce1 inhib: inactive

What do the screens show for `Cc1ccc(C)c(C(=O)Cn2c(NCCO)nc3ccccc32)c1`?
HDAC3 inhib: 0; ALR inh: 1; GRK2 aptamer HTS: 0; Efflux pump inh: 0; Rce1 inhib: inactive; Rtt109 Vps75: 0

Results for NC(N)=NC(=O)c1nc(Cl)c(N)nc1N ?
HDAC3 inhib: -5; ALR inh: -13; GRK2 aptamer HTS: 2; Efflux pump inh: 0; Rce1 inhib: active!; Rtt109 Vps75: 1

Results for Cc1cccc(N2CSC3=C(C#N)C(c4ccc(C)o4)CC(=O)N3C2)c1 (stereo not drawn) ?
HDAC3 inhib: -2; ALR inh: 99*; GRK2 aptamer HTS: 1; Efflux pump inh: 0; Rce1 inhib: inactive

Results for Nc1ncc(Br)cc1S(=O)(=O)NCCC(=O)N1CCN(c2ccccn2)CC1 ?
HDAC3 inhib: 9; ALR inh: 2; GRK2 aptamer HTS: 0; Efflux pump inh: 0; Rce1 inhib: inactive; Rtt109 Vps75: -3

How did CCOc1cc(/C=C2/NC(=O)NC2=O)cc([N+](=O)[O-])c1O do in these assays?
HDAC3 inhib: 3; ALR inh: 94*; GRK2 aptamer HTS: 0; Efflux pump inh: 0; Rce1 inhib: inactive; Rtt109 Vps75: 9

How did COc1cc(C=NNc2ccc(S(=O)(=O)Nc3ccccc3C(=O)O)cc2[N+](=O)[O-])ccc1O do in these assays?
HDAC3 inhib: 12; ALR inh: 99*; GRK2 aptamer HTS: 1; Efflux pump inh: 0; Rtt109 Vps75: 18

How did COc1cc(/C=N/Nc2nc(=O)[nH]nc2C)ccc1O do in these assays?
HDAC3 inhib: 6; ALR inh: 100*; GRK2 aptamer HTS: 4; Efflux pump inh: 0; Rce1 inhib: inactive; Rtt109 Vps75: 23

How did C#CCOCCOCCOCCNc1nc(N2CCOCC2)nc(N2CCN(C(=O)[C@H](Cc3cc4ccccc4[nH]3)n3cc([C@@H](N)CC(C)C)nn3)CC2)n1 do in these assays?
HDAC3 inhib: -4; ALR inh: -13; Rce1 inhib: inactive; Rtt109 Vps75: -1

What do the screens show for `Nc1nccnc1C(=O)OCC(=O)C12CC3CC(CC(C3)C1)C2`?
HDAC3 inhib: 3; ALR inh: 1; GRK2 aptamer HTS: 0; Efflux pump inh: 0; Rce1 inhib: inactive; Rtt109 Vps75: -14

What do the screens show for `Cn1c2ccccc2c2cc(/C=N/NC(=O)c3cc(O)cc(O)c3)ccc21`?
HDAC3 inhib: -9; ALR inh: 2; GRK2 aptamer HTS: 11; Efflux pump inh: 0; Rce1 inhib: inactive; Rtt109 Vps75: -10

How did OCn1ncn(-c2ccccc2)c1=S do in these assays?
HDAC3 inhib: -1; ALR inh: 92*; GRK2 aptamer HTS: 0; Efflux pump inh: 0; Rce1 inhib: inactive; Rtt109 Vps75: -8

Results for COc1cccc(NC(=O)CSc2nc3ccccc3c(=O)n2C)c1 ?
HDAC3 inhib: -6; ALR inh: -12; GRK2 aptamer HTS: 1; Efflux pump inh: 0; Rce1 inhib: inactive; Rtt109 Vps75: 4

How did CC1(C)C(=O)OC(C(=O)c2ccc(Cl)cc2)C(C)(C)C1=O (stereo not drawn) do in these assays?
HDAC3 inhib: 3; ALR inh: -15; GRK2 aptamer HTS: 100*; Efflux pump inh: 0; Rce1 inhib: inactive; Rtt109 Vps75: 13

What do the screens show for `Nc1ccccc1C(=O)C[C@H](N)C(=O)O`?
Rtt109 Vps75: -8

How did O=C(CSc1nccn1Cc1ccccc1)Nc1ccccc1 do in these assays?
ALR inh: 100*; GRK2 aptamer HTS: 0; Efflux pump inh: 0; Rce1 inhib: inactive; Rtt109 Vps75: -3

Results for O=C(Nc1cc(S(=O)(=O)N2CCOCC2)ccc1N1CCCCC1)c1ccccc1Br ?
HDAC3 inhib: 8; GRK2 aptamer HTS: 2; Efflux pump inh: 0; Rtt109 Vps75: 3

Results for Cc1ccc(C(=O)CCS(=O)(=O)c2ccc(Br)cc2)cc1 ?
HDAC3 inhib: -1; ALR inh: 7; GRK2 aptamer HTS: 0; Efflux pump inh: 0; Rce1 inhib: inactive; Rtt109 Vps75: 0

What do the screens show for `O=C(Cc1ccccc1)NCC(=O)Nc1cccc(Cl)c1`?
HDAC3 inhib: -3; ALR inh: -14; GRK2 aptamer HTS: 3; Efflux pump inh: 0; Rce1 inhib: inactive; Rtt109 Vps75: -6

What do the screens show for `CC1CCCN(C(=O)COc2ccc3c(c2)OCO3)C1` (stereo not drawn)?
ALR inh: -12; GRK2 aptamer HTS: 1; Efflux pump inh: 0; Rce1 inhib: inactive; Rtt109 Vps75: -1
